Assay results taken from the supplement of paper PMC6555819.

Assays:
Experiment in all cases: PBM binding z-score (relative to random genomic background probes); higher = stronger binding; sequences stand for … in GC…GCGATTGACAGCGTAGAATGAAGG
[1] = test system: FXR:RXRa (NR concentration 270 nM, RXRa partner concentration 90 nM)
Method in brief: (§1)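 Binding buffer was PBS pH 7.4 with 2% milk, 0.02% Triton X-100, 1 mM DTT, 0.2 mg/mL BSA and 0.4 mg/ml salmon testes DNA. In it, ligand-free nuclear receptor dimers were incubated 1 h on custom Agilent 4×180K protein-binding microarrays carrying double-stranded probes. Antibodies against each partner (one per run) detected binding, and z-scores were calculated against random background probes after regression normalization of scanned fluorescence.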

[2] = test system: LXRa:RXRa (NR concentration 270 nM, RXRa partner concentration 90 nM)
Method in brief: as §1

[3] = test system: LXRa homodimer (NR concentration 270 nM)
Method in brief: as §1

[4] = test system: LXRb:RXRa (NR concentration 270 nM, RXRa partner concentration 90 nM)
Method in brief: as §1

[5] = test system: LXRb homodimer (NR concentration 270 nM)
Method in brief: as §1

[6] = test system: PPARa:RXRa (NR concentration 270 nM, RXRa partner concentration 90 nM)
Method in brief: as §1

[7] = test system: PPARg:RXRa (NR concentration 180 nM, RXRa partner concentration 90 nM)
Method in brief: as §1

[8] = test system: PPARg:RXRa 270nM:90nM, anti-RXR (NR concentration 270 nM, RXRa partner concentration 90 nM)
Method in brief: as §1

[9] = test system: PPARg:RXRa 30nM:10nM, anti-RXR (NR concentration 30 nM, RXRa partner concentration 10 nM)
Method in brief: as §1

[10] = test system: PPARg:RXRa 90nM:30nM, anti-RXR (NR concentration 90 nM, RXRa partner concentration 30 nM)
Method in brief: as §1

[11] = test system: PPARg:RXRa DBDmut IVT, anti-RXR (DBD mutation: RXRa K156A/R161A, NR concentration 270 nM, RXRa partner concentration 90 nM)
Method in brief: as §1

[12] = test system: PPARg:RXRa IVT, anti-PPARg (NR concentration 270 nM, RXRa partner concentration 90 nM)
Method in brief: as §1

[13] = test system: PPARg DBDmut:RXRa IVT, anti-PPARg (DBD mutation: PPARg1 K132A/R137A, NR concentration 270 nM, RXRa partner concentration 90 nM)
Method in brief: as §1

[14] = test system: PPARg DBDmut IVT, anti-PPARg (DBD mutation: PPARg1 K132A/R137A, NR concentration 270 nM)
Method in brief: as §1

[15] = test system: PPARg homodimer (NR concentration 180 nM)
Method in brief: as §1

[16] = test system: PXR:RXRa (NR concentration 270 nM, RXRa partner concentration 90 nM)
Method in brief: as §1

[17] = test system: PXR homodimer (NR concentration 270 nM)
Method in brief: as §1

[18] = test system: RARa:RXR (NR concentration 270 nM, RXRa partner concentration 90 nM)
Method in brief: as §1

[19] = test system: RARa homodimer (NR concentration 270 nM)
Method in brief: as §1

[20] = test system: RARb:RXRa (NR concentration 270 nM, RXRa partner concentration 90 nM)
Method in brief: as §1

Row | Sequence | PBM binding z-score [1] | PBM binding z-score [2] | PBM binding z-score [3] | PBM binding z-score [4] | PBM binding z-score [5] | PBM binding z-score [6] | PBM binding z-score [7] | PBM binding z-score [8] | PBM binding z-score [9] | PBM binding z-score [10] | PBM binding z-score [11] | PBM binding z-score [12] | PBM binding z-score [13] | PBM binding z-score [14] | PBM binding z-score [15] | PBM binding z-score [16] | PBM binding z-score [17] | PBM binding z-score [18] | PBM binding z-score [19] | PBM binding z-score [20]
1 | CCTAGTTGGTCCGGAGGTCACACACCGGATATGA | 3.5 | 3.34 | 2.47 | 3.37 | 0.577 | 3.61 | 2.4 | 3.54 | 1.51 | 3.05 | 0.0727 | 1.77 | -0.285 | 0.613 | 2.74 | 4.13 | 1.54 | 4.43 | 1.45 | 3.47
2 | ACAGACAGGTTATGAAGGTAACTCAGGCTATCAT | 0.409 | 0.85 | 0.14 | 0.672 | 0.2 | 1.21 | 0.876 | 0.402 | -0.0537 | 0.403 | 0.3 | 0.659 | 0.714 | 0.581 | 0.432 | 0.377 | 0.271 | 0.863 | 0.217 | 0.899
3 | GCTCGGATGACAAGGTCAGAGCTTTGTCCGTAGA | 0.982 | 1.15 | -0.396 | 0.805 | -1.32 | 1.93 | 0.116 | 0.444 | -0.707 | -0.161 | 0.0806 | 0.0489 | -1.27 | -1.25 | 0.624 | 1.51 | -0.626 | 2.09 | -1.1 | 2.61
4 | CGAACTACGTCAGAACAGGACAGTGAAGGATGAT | -0.457 | -0.582 | -0.294 | -1.05 | -0.438 | -0.716 | 0.632 | -0.752 | -0.147 | -0.37 | -0.549 | -0.508 | 0.627 | 0.733 | 0.0908 | -0.524 | -0.0465 | -0.592 | -0.0605 | -0.283
5 | CCTAGTAGGTCAGGAGGTCACACACCGGATATGA | 5.48 | 4.97 | 2.62 | 4.41 | 0.811 | 5.81 | 9.01 | 7.34 | 6.14 | 7.5 | 7.03 | 7.47 | 1.73 | 1.02 | 4.99 | 4.94 | 1.33 | 6.63 | 3.21 | 4.72
6 | TCATATCGGTAAAAGGTGAAAGTCGGTGTGGTAA | 1.65 | 1.77 | 0.323 | 1.52 | 0.181 | 4.23 | 6.69 | 6.91 | 6.64 | 7.74 | 3 | 3.46 | 0.579 | 1.77 | 2.19 | 1.25 | 0.807 | 2.24 | 1.92 | 1.97
7 | TGTCAAAGTTCAAAGGCAACGTAAGTATCCACAC | 6.68 | 6.1 | 4.08 | 3.86 | 1.39 | 5.04 | 8 | 7.39 | 5 | 7.03 | -0.195 | 3.82 | 1.26 | 1.83 | 3.71 | 4.86 | 2.97 | 3.97 | 1.3 | 4.97
8 | CCTACTGGGCCACGGAAGGTCATTGATTCAGTGA | 1.94 | 2.96 | 2.27 | 2.25 | -0.194 | 3.5 | 3.4 | 3.37 | 1.05 | 2.35 | 4.56 | 5.51 | -0.609 | -0.824 | 1.7 | 3.57 | 0.303 | 3.15 | 0.0822 | 3
9 | GGAACGAGGGCAAAGTTGATCGCATCTGTCGACG | 1.11 | 0.829 | -0.561 | 0.545 | -0.311 | 3.82 | 6.68 | 6.95 | 5.94 | 7.29 | 3.98 | 4.13 | -0.0459 | -0.518 | 0.458 | 0.924 | 0.152 | 1.42 | -0.502 | 2.32
10 | CCGAGTGGGGCAGAAAGGTTACCATACCATCCGG | 0.579 | 0.723 | 0.104 | 0.959 | -0.975 | 2.23 | 1.76 | 2.79 | 0.657 | 2.3 | 1.16 | 1.76 | -1.17 | -1.29 | 0.799 | 1.05 | 0.126 | 1.5 | -0.131 | 1.63
11 | CCGAGTGGGTTATGGGGCATTCAGGCAACGGTGA | 0.128 | 0.155 | -0.051 | 0.764 | -0.129 | 1.74 | 2.61 | 3.77 | 1.55 | 3.82 | 1.23 | 2.29 | -0.951 | -0.669 | 0.384 | -0.309 | 0.21 | 0.0956 | 0.0265 | 0.461
12 | TTTCGGAGGACACGAAAGGTCAGAGCTCGACATC | 3.67 | 4.36 | 4.05 | 3.47 | 0.13 | 3.77 | 1.9 | 2.77 | 0.718 | 1.71 | 0.372 | 2.08 | -0.0451 | 0.278 | 4.65 | 4.29 | 0.968 | 4.44 | 1.88 | 4.32
13 | TTACCAAGGGGAGCTGAGGTCGTTGATCCAACTC | 1.8 | 0.173 | -0.107 | 0.623 | -0.398 | 0.818 | -0.207 | 0.37 | 0.187 | -0.00393 | 0.0938 | 0.219 | -0.939 | -0.633 | -0.405 | 2.35 | 0.544 | 1.03 | -0.882 | 0.604
14 | CCTAGCAGGCCAATTTGGGTCACTCAAGGCTTGA | 1.3 | 1.3 | -0.0886 | 1.16 | -1.16 | 2.37 | 0.558 | 0.917 | -0.434 | 0.671 | 2.7 | 2.91 | -1.03 | -1.39 | 0.323 | 1.12 | -0.236 | 1.52 | -0.55 | 1.29
